Inconclusive results are not listed. Activity calls are given as the source filed them. Calls come from the whole dose curve; as a rule, active = well fitted curve in the direction sought with a large enough effect; inconclusive = small, poorly fitted or top-dose-only effect, or another doubt; inactive = no such curve, though single readings can be large; an effect the other way counts as inactive or inconclusive.
Tests used:
CRL-7250 = normal cell line; test: Cytotoxic Profiling of Annotated Libraries Using Quantitative High-Throughput Screening (AID 1296008); settings: Five cell lines viability, CellTiter-Glo ATP luminescence, 48-72 h; max response: active compounds read low; note: nearly all actives have a fitted effect of over 60% in size; for max response: % is set by controls: 0 for no effect and ±100 for the full control effect
How it was run: (§1)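 Compounds were pin-transferred onto cells and incubated 48 or 72 hr at 37 degree Celsius, 95% humidity. CellTiter-Glo was added, plates sat 10 min at room temperature, then ATP-coupled luminescence was imaged as the viability read-out.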

HEK293 = test: as above; settings: Five cell lines viability, CellTiter-Glo ATP luminescence, 48-72 h; max response: active compounds read low
How it was run: as §1

HaCat = test: as above; settings: Five cell lines viability, CellTiter-Glo ATP luminescence, 48-72 h; max response: active compounds read low
How it was run: as §1

KB-3-1 = test: as above; settings: Five cell lines viability, CellTiter-Glo ATP luminescence, 48-72 h; max response: active compounds read low
How it was run: as §1

NIH3T3 = test: as above; settings: Five cell lines viability, CellTiter-Glo ATP luminescence, 48-72 h; max response: active compounds read low
How it was run: as §1

MCC-13 = test: qHTS assay to identify novel small-molecules to repurpose for Merkel cell carcinoma treatment (AID 1296009); settings: MCC and control cell lines, CellTiter-Glo viability, 72 h; series mostly up to 46 µM; note: % is set by controls: 0 for no effect and ±100 for the full control effect; nearly all actives have a fitted effect of over 60% in size
How it was run: (§2)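 Viability readout: ATP luminescence (CellTiter-Glo) after 72 hr drug exposure at 37 degree celsius. Dose-response format was 8 points for NPC and 11 points for MIPE; data normalized to in-plate controls.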

MCC-26 = test: as above; settings: MCC and control cell lines, CellTiter-Glo viability, 72 h; series mostly up to 46 µM
How it was run: as §2

MKL-1 = test: as above; settings: MCC and control cell lines, CellTiter-Glo viability, 72 h; series mostly up to 46 µM
How it was run: as §2

MKL-2 = test: as above; settings: MCC and control cell lines, CellTiter-Glo viability, 72 h; series mostly up to 46 µM
How it was run: as §2

UISO = test: as above; settings: MCC and control cell lines, CellTiter-Glo viability, 72 h; series mostly up to 46 µM
How it was run: as §2

WaGa = test: as above; settings: MCC and control cell lines, CellTiter-Glo viability, 72 h; series mostly up to 46 µM
How it was run: as §2

C33A = test: Primary qHTS to identify gynecologic anti-cancer compounds using libraries of approved drugs and bioactive compounds (AID 1345084); settings: Gynecologic cancer cell panel viability, ATPlite luminescence, 48 h; series mostly up to 57.5 µM; note: % is set by controls: 0 for no effect and ±100 for the full control effect; nearly all actives have a fitted effect of over 55% in size
How it was run: (§3)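 Cell viability after 48 h drug treatment, ATPlite luminescence readout; five doses.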

CASKI = test: as above; settings: Gynecologic cancer cell panel viability, ATPlite luminescence, 48 h; series mostly up to 57.5 µM
How it was run: as §3

Es-2 = test: as above; settings: Gynecologic cancer cell panel viability, ATPlite luminescence, 48 h; series mostly up to 57.5 µM
How it was run: as §3

HeLa = test: as above; settings: Gynecologic cancer cell panel viability, ATPlite luminescence, 48 h; series mostly up to 57.5 µM
How it was run: as §3

W2 = test: qHTS profiling for inhibitors of Plasmodium falciparum proliferation (AID 504749);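 note: 0% = DMSO vehicle and full inhibition = artemisinin control; nearly all actives have a fitted effect of over 60% in size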; settings: P. falciparum in erythrocytes, SYBR Green DNA, 72 h; series mostly up to 28.7 µM
How it was run: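 Quantitative HTS: compounds pinned into medium, infected erythrocytes added (0.3% parasitemia, 2.5% hematocrit), 72 h culture at 37 C under 5% CO2. Saponin/Triton lysis with SYBR Green I, overnight RT, then fluorescence read.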

CAOV3 = test: Primary qHTS to identify gynecologic anti-cancer compounds using libraries of approved drugs and bioactive compounds (AID 1345084); settings: Gynecologic cancer cell panel viability, ATPlite luminescence, 48 h; series mostly up to 57.5 µM; note: % is set by controls: 0 for no effect and ±100 for the full control effect; nearly all actives have a fitted effect of over 55% in size
How it was run: as §3

O=[N+]([O-])c1cccc(S(=O)(=O)NCCNS(=O)(=O)c2cccc([N+](=O)[O-])c2)c1
inactive: outcome (CRL-7250) | max response (HEK293) -16% | max response (HaCat) 0.408% | max response (KB-3-1) 2.2% | max response (NIH3T3) -4.18% | Potency (MCC-13) | Potency (MCC-26) | Potency (MKL-1) | Potency (MKL-2) | Potency (UISO) | Potency (WaGa) | Potency (C33A) | Potency (CASKI) | Potency (Es-2) | Potency (HeLa)

O=C(NCCc1c[nH]c2ccccc12)c1cccnc1
inactive: Potency (W2) | max response (CRL-7250) 2.2% | max response (HEK293) -10.1% | max response (HaCat) -2.67% | max response (KB-3-1) -10.3% | max response (NIH3T3) 0.897% | Potency (MCC-13) | Potency (MCC-26) | Potency (MKL-1) | Potency (MKL-2) | Potency (UISO) | Potency (WaGa) | Potency (C33A) | Potency (CAOV3) | Potency (CASKI) | Potency (HeLa)

CCCCCCCCCCCCSCCOCCO
inactive: Potency (W2) | max response (CRL-7250) 2.82% | max response (HEK293) -0.323% | max response (HaCat) 0.693% | max response (KB-3-1) 1.68% | max response (NIH3T3) -3.9% | Potency (MCC-13) | Potency (MCC-26) | Potency (MKL-2) | Potency (UISO) | Potency (WaGa) | Potency (C33A) | Potency (CAOV3) | Potency (CASKI) | Potency (Es-2) | Potency (HeLa)

CC(C)[N+](C)(C)CC(O)COc1cccc2ccccc12 (stereo not given)
inactive: Potency (W2) | max response (CRL-7250) -19.4% | max response (HEK293) -10.5% | max response (HaCat) -6.06% | max response (KB-3-1) -4.04% | max response (NIH3T3) -0.944% | Potency (MCC-13) | Potency (MCC-26) | Potency (MKL-1) | Potency (MKL-2) | Potency (UISO) | Potency (C33A) | Potency (CAOV3) | Potency (CASKI) | Potency (Es-2) | Potency (HeLa)

CC(C)Cc1ccc(CC(=O)O)cc1
inactive: Potency (W2) | max response (CRL-7250) 2.76% | max response (HEK293) -6.81% | max response (HaCat) -0.56% | max response (KB-3-1) -9.62% | max response (NIH3T3) 2.82% | Potency (MCC-13) | Potency (MCC-26) | Potency (MKL-1) | Potency (MKL-2) | Potency (UISO) | Potency (WaGa) | Potency (C33A) | Potency (CAOV3) | Potency (CASKI) | Potency (Es-2) | Potency (HeLa)

NS(=O)(=O)Cc1noc2ccccc12
inactive: Potency (W2) | max response (CRL-7250) 0.547% | max response (HEK293) -4.5% | max response (HaCat) 1.67% | max response (NIH3T3) 0.477% | Potency (MCC-13) | Potency (MCC-26) | Potency (MKL-1) | Potency (MKL-2) | Potency (UISO) | Potency (WaGa) | Potency (C33A) | Potency (CAOV3) | Potency (CASKI) | Potency (Es-2) | Potency (HeLa)

O=C(Oc1cccc2cccnc12)c1ccccc1
inactive: max response (CRL-7250) -27.3% | max response (HEK293) -102% | max response (HaCat) -16.2% | max response (KB-3-1) 6.72% | Potency (MKL-1) | Potency (CAOV3) | Potency (CASKI) | Potency (Es-2) | Potency (HeLa)
